Rows were chosen to be rich in hits. Some 10% of all compounds tested hit in one or more screens of this group.
G9a block = qHTS Assay for Inhibitors of Histone Lysine Methyltransferase G9a | G9a H3K9 monomethylation, AlphaScreen, 2 h | 350,000 tested, 8.8% active | Potency, µM (titrated, usually from 102 µM), for inactives: at the highest dose activity, negative = inhibition, actives largely listed as inhibitors | Histone-lysine N-methyltransferase EHMT2 (Homo sapiens), Q96KQ7; further: on the % scale 0 is the no-effect control and ±100 the full control effect; nearly all actives have a fitted effect of over 75% in size
Target sequence (Q96KQ7 913-1193 limits assumed): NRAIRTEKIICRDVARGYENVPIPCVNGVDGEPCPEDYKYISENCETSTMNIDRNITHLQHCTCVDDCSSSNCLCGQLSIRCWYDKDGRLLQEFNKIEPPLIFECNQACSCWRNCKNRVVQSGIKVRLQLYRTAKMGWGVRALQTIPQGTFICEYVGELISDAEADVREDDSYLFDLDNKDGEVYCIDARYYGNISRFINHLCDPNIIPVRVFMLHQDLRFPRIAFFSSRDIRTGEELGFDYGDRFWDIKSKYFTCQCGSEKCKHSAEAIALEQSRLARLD
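G9a (20 nM) was preincubated 15 min with compound, then reacted 2 h at room temperature with 500 nM biotin-H3K9 peptide and 20 µM SAM. Monomethyl-H3K9 detected by AlphaScreen using anti-H3K9me1 antibody.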
JMJD2A Tudor = qHTS Assay for Inhibitors of JMJD2A-Tudor Domain. 390,000 tested, 4.4% active. Potency, µM (highest dose often 114 µM), for inactives: at the highest dose activity change, negative = inhibition, usual class: inhibitors. AlphaScreen JMJD2A-Tudor / H3K4me3 peptide binding; further: on the % scale 0 is the no-effect control and ±100 the full control effect; nearly all actives have a fitted effect of over 50% in size
HP1b chromo inh = HTS for Inhibitors of HP1-beta Chromodomain Interactions with Methylated Histone Tails; AID 540317, 2011; AlphaScreen HP1-beta / biotin-H3K9me3 peptide binding; Potency, µM (doses to about 114 µM), without a hit: top-dose activity change, negative = inhibition, usual class: inhibitors; 390,000 tested, 0.56% active; further: nearly all actives have a fitted effect of over 70% in size
Target sequence (P83916 whole entry, looked up): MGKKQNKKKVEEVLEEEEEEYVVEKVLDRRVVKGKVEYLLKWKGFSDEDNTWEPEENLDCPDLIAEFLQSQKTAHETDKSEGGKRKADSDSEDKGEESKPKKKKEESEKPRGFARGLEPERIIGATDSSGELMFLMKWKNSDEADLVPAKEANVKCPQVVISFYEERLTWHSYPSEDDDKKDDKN
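HP1-beta protein (50 nM final) preincubated 30 min at room temperature with biotinylated H3(1-18)K9me3 peptide (50 nM) in PBS pH 7.4, 0.01% Tween-20, then compound added for 30 min. AlphaScreen streptavidin donor/nickel chelate acceptor beads (10 ug/mL final), 30 min dark, luminescence read.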
GLS inhibitor = qHTS for Inhibitors of Glutaminase (GLS); Glutaminase kidney isoform, mitochondrial (Homo sapiens), O94925; GLS enzymatic activity, qHTS titration; Potency, µM (top dose mostly 45.5 µM), inactives show top-dose activity change, negative = inhibition, actives largely listed as inhibitors; 410,000 tested, 0.21% active; further: on the % scale 0 is the no-effect control and ±100 the full control effect
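Read-out is an Amplex red fluorescence increase coupled through glutamate oxidase and HRP, measured before and after 30 min room-temperature incubation. hKGA is in 45 mM KH2PO4 (pH 8.2) with 0.02% Tween-20; glutamine added as 1mM solution.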
BAZ2B inh = qHTS Assay for Inhibitors of BAZ2B; Bromodomain adjacent to zinc finger domain protein 2B (Homo sapiens), Q9UIF8; AlphaScreen BAZ2B-H3K14Ac peptide displacement; Potency, µM (top dose mostly 114 µM), without a hit: at the top dose activity change, negative = inhibition, actives largely listed as inhibitors; 360,000 tested, 4.4% active; AID 504333, 2011; further: on the % scale 0 is the no-effect control and ±100 the full control effect; nearly all actives have a fitted effect of over 60% in size
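Protein-peptide AlphaScreen: BAZ2B 50 nM, b-H3K14Ac 50 nM, 1x PBS pH 7.4 + 0.01% Tween-20. Preincubation 30 min RT; cpd 30 min RT (top 110 uM); beads 20 min RT, light-protected.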
Active calls of the source: *; ? = inconclusive; / = not tested or not shown; [ ] = another dose, or the depositor's remark. The call rests on the fitted dose curve; in most records, active means well fitted curve in the direction sought with a large enough effect; inconclusive means small, poorly fitted or top-dose-only effect, or another doubt; inactive means no such curve, though single readings can be large; an effect the other way counts as inactive or inconclusive. Potency means the concentration at half of the fitted maximal effect.

SMILES	G9a block	JMJD2A Tudor	HP1b chromo inh	GLS inhibitor	BAZ2B inh
COc1ccc(N2CCN(C(CNS(=O)(=O)c3ccc4c(c3)OCCO4)c3ccco3)CC2)cc1 (stereo not given)	7.94µM*	?	?	8.3%	?
CCOC(=O)C1=C(C)N=C2SCCC(=O)N2C1c1ccc(OCc2ccccc2)cc1 (stereo not given)	16.8%[59 µM]	-24.9%	43.4%	-5.6%	8.1%
CC(C)C[C@H]1CN(CCCC[C@@H]2CNC(=O)C(=O)N2CC2CCCCC2)C(=O)C(=O)N1CCc1ccc(O)cc1	/	/	/	-5.6%	/
c1ccc2sc(NC3=NCN(CCN4CCOCC4)CN3)nc2c1	-36.7%	-10.4%	11.5%	-9.4%	-10.8%
COc1cccc(CNc2ccc(C(=O)O)cc2)c1OCc1ccccc1	/	-1.4%	42.4%	2.0%	-22.6%
CCN1/C(=C/c2ccc3cc(C)ccc3[n+]2CC)Sc2cc(C)c(C)cc21	14.1µM*	?	?	-0.7%	44.7µM*
COc1ccc(NC(=O)c2ccc(NC(=O)CSc3nccc(=O)[nH]3)cc2)cc1	?	?	-13.8%	-2.9%	56.2µM*
O=C(O)c1ccccc1N/N=C/c1cc(Br)cc(Br)c1O	/	?	-24.3%	?	44.7µM*
COc1ccc(C(=O)N2CCC[C@@]3(CCN(c4ncccn4)C3)C2)cc1	-2.2%[12.7 µM]	/	/	/	/
CC1CCCN(c2ccc(C(=O)NCc3ccco3)cc2[N+](=O)[O-])C1 (stereo not given)	?	56.2µM*	?	3.3%	44.7µM*
COc1ccc(N2CCN(C(CNS(=O)(=O)c3c(C)cc(C)cc3C)c3ccco3)CC2)cc1 (stereo not given)	7.08µM*	22.4µM*	-21.8%	12.0%	31.6µM*
CCOc1ccc(C(=O)N2CC(=O)Nc3ccc(C)cc3C2c2ccc(F)cc2)cc1OCC (stereo not given)	-14.9%[59 µM]	-25.6%	8.6%	9.3%	-14.8%
Cc1cc(Sc2nc(N)ncc2[N+](=O)[O-])ncn1	31.6µM*	1.3%	33.3%	-9.2%	?
Cn1cnnc1Sc1ccc(/C=C(\CCC(=O)O)c2nc3ccccc3s2)cc1[N+](=O)[O-]	?	-13.1%	-1.0%	-14.3%	?
Oc1ccc(/C=N/N2CCN(C3c4ccccc4-c4ccccc43)CC2)cc1O	/	39.8µM*	50.1µM*	11.2µM*	39.8µM*
CC1CCCN(C(=O)COC(=O)c2ccc3[nH]c4c(c3c2)CCCC4)C1 (stereo not given)	?	-9.0%	-4.9%	16.1%	50.1µM*
COc1ccc(N2CCN(C(=O)CN3C(=O)COc4ccc(S(=O)(=O)N5CCC(C)CC5)cc43)CC2)cc1	?	?	-0.3%	19.4%	?
CN1CCN(/N=C/c2ccc(N(C)c3ccccc3)cc2)CC1	?	-32.1%	-5.3%	-15.0%	35.5µM*
COc1ccc(NC(=O)c2ccco2)cc1NC(=O)c1cccc(C)c1OC	-0.1%[59 µM]	20µM*	-9.0%	5.0%	?
CC(C)[C@H](NC(N)=O)C(=O)Nc1cccc(S(=O)(=O)N2CCOCC2)c1	35.5µM*	-3.5%	5.3%	-9.2%	-7.6%
CC(=O)c1ccccc1OCC(O)CN1CCN(c2ccccn2)CC1 (stereo not given)	/	-22.1%	29.8%	7.8%	-30.5%
COc1cc(/C=N\NC(=O)c2ccc(-c3ccccc3)cc2)ccc1OCC(N)=O	0.3%	89.1µM*	10.6%	0.9%	-2.3%
CCNC(=S)NNc1nc(N2CCOCC2)nc(N2CCOCC2)n1	?	-11.2%	-36.6%	17.9%	/
CCn1c(SCC(=O)N2CCN(c3ccc(F)cc3)CC2)nc2ccccc2c1=O	-22.2%[59 µM]	-15.9%	-11.6%	9.6%	-34.4%
O=C(CN(Cc1ccccc1)C1=NCCS1)c1ccccc1	50.1µM*	-14.1%	28.4%	8.2%	10.2%
SMILES	G9a block	JMJD2A Tudor	HP1b chromo inh	GLS inhibitor	BAZ2B inh
CCOC(=O)N1CCC2(CC1)C(C#N)=C(N)OC1=C2C(=O)CCC1	11.6%	-12.0%	8.6%	-0.1%	-1.5%
c1ccc2c(c1)CCN(c1nc3cc4c(cc3s1)OCO4)C2	3.16µM*	-33.6%[57.1 µM]	-23.8%	11.3%	?
CCCCCCCCCC[N+](C)(C)CC/C=C1/c2ccccc2Sc2ccc(Cl)cc21	?	-32.4%	17.9%	?	-11.6%
Cc1ccc(S(=O)(=O)c2nnn3c2nc(N(C)Cc2ccccc2)c2cc(Cl)ccc23)cc1C	37.4%[59 µM]	0.4%	55.0%	2.9%	3.7%
N#C/C(=C\c1ccc(N2CCOCC2)c([N+](=O)[O-])c1)c1nc2ccccc2[nH]1	0.6%[59 µM]	?	-32.2%	3.7%	35.5µM*
C/C(Cl)=C\Cn1c(O)c(N=NC(N)=S)c2cc(Br)ccc21	/	44.7µM*	?	2.9%	10µM*
Cn1cccc1/C=N\NC(=O)C1COc2ccc(C(C)(C)C)cc2O1 (stereo not given)	/	-10.5%	6.6%	5.7%	35.5µM*
CCOC(=O)c1ccc(S(=O)(=O)NNS(=O)(=O)c2ccc(C)cc2)cc1	7.1%[2.33 µM]	-13.2%	33.8%	14.2%	3.2%
Cc1ccc(C(C)C)cc2c(C)ccc1-2	12.6µM*	28.2µM*	22.4µM*	20.0%	/
O=C(CSc1ccc2nnc(-c3cccnc3)n2n1)NCc1ccco1	79.4µM*	-5.5%	40.3%	-10.9%	-31.7%
Cc1ccc(CNC(=O)Cc2c(C)c3c(cc(C)c4c(C)coc43)oc2=O)cc1	?	-7.5%	18.9%	-12.5%	-2.0%
CN1CCc2c1nc1ccccc1c2N=C1CCCN1Cc1ccccc1	-2.8%[59 µM]	44.7µM*	2.8%	0.7%	-7.8%
CN(C)C(CNC(=O)c1cccc(S(=O)(=O)N2CCN(c3ccc(F)cc3)CC2)c1)c1ccccc1 (stereo not given)	/	?	-21.0%	9.3%	/
COc1ccccc1N(C)S(=O)(=O)c1ccc(Cl)c(C(=O)Nc2ccccc2N2CCOCC2)c1	/	-26.8%	25.1%	-4.7%	/
CC(C)(C)N1NC2(CCCCC2)NC1=S	?	17.8µM*	3.0%	?	?
COc1ccc(NC(=O)c2cc3nc(-c4ccc(Cl)c(Cl)c4)cc(C(F)(F)F)n3n2)c(OC)c1	2.8%[59 µM]	-19.6%	13.5%	-9.1%	-2.3%
O=C(COc1ccc(S(=O)(=O)N2CCOCC2)cc1Cl)NCc1ccc2c(c1)OCO2	/	/	/	4.2%	/
CCCN1CNc2c(c(=O)[nH]c(=S)n2CCc2ccccc2Cl)C1	/	-12.2%	37.2%	/	/
CCCN(CCC)CC(O)Cn1cc(/C=C/C(=O)c2ccc(C)cc2)c2ccccc21 (stereo not given)	-53.7%[59 µM]	?	-0.8%	14.2%	22.4µM*
Cc1ccc(C(=O)NCC(=O)N2CCCCCCC2)cc1C	-0.1%[12.7 µM]	-1.0%	13.6%	-3.1%	10.0%
Cc1cc(C)c(Nc2nn3c(=O)c4cc5c(cc4nc3s2)OCO5)c(C)c1	2.24µM*	-32.1%	?	-16.9%	-1.5%
Cc1ccc(S(=O)(=O)c2nc(Cc3ccccc3)oc2N2CCOCC2)cc1	2.24µM*	?	1.9%[57 µM]	-4.3%	-2.5%
